Exocytosis inh = LAMP-1 surface exposure blockers, TALL-104 cells – cell-based, flow cytometry, MLPCN library, primary screen | TALL-104 LAMP-1 surface exposure; cells stimulated with thapsigargin and PMA | inhibition, % at 10 µM | actives 0.66% (n = 360,000);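 active means inhibition above about 55%, limit read from the data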
GC-B act = human GC-B receptor activators, primary screen, HEK293 GC-B cells, cGMP TR-FRET, EC30 CNP | AID 1920062, 2024 | Atrial natriuretic peptide receptor 2 (Homo sapiens), P20594 | actives 0.11% (n = 370,000) | 0% at EC30 CNP, 100% saturating CNP | activation, % at 10 µM;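 active means activation at 10 µM reaching about 35% in either raw or pattern-adjusted values, limit read from the data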
NPR1 activator = GC-A stimulated cGMP production enhancers – HEK293 GC-A cells, cGMP TR-FRET, EC30 ANP, primary screen; Atrial natriuretic peptide receptor 1 (Homo sapiens), P16066; 0% at EC30 ANP, 100% saturating ANP; activation, % at 10 µM; actives 0.14% (n = 370,000); in the data active means activation above about 40%
Myeloid diff 2 = induction of myeloid progenitor differentiation, primary screen, cell-based, flow cytometry, MLPCN library; ER-HoxA9 myeloid progenitors, lysozyme-GFP differentiation; calls only at 10 µM; actives 1% (n = 360,000);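 active means normalized GFP-positive differentiation at or above the plate's own cutoff, the solvent-only control mean plus 3 SD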;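 further: cells exposed to compound for four days before flow analysis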
Myeloid diff CP1 = inducers of myeloid progenitor differentiation, confirmation, cell-based, GFP/Mac1 flow cytometry, cherry pick 01. calls only. shares compounds with Myeloid diff 2. AID 651706, 2012. ER-HoxA9 myeloid progenitors, GFP/Mac1 double-positive flow. actives 2% (n = 2,300);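 active means share of green or green-and-red cells above 9 and 9% in run 1 or 4 and 3% in run 2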
GFP autofluor = counter-screen for myeloid differentiation promoters: compound fluorescence | shares compounds with Myeloid diff 2 | ER-HoxA9 myeloid progenitors, no estrogen, GFP autofluorescence flow cytometry; vehicle wells 0%, positive control 100% | fluorescence response, % (test concentration not listed) | actives 7.4% (n = 2,300) | AID 651707;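 active means over 5% cells positive for green fluorescent reporter, or over 2% positive for both it and APC stain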;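 further: range taken on the double positive population between DMSO and positive control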
Numbers without * were called inactive; i = inactive; ? = inconclusive; / = not tested or not shown; + = active, no number; ! = a repeat was not active. Only some compounds are listed: those with a hit (about 1.8% of all), similar ones and a draw of the others.

SMILES | Exocytosis inh | GC-B act | NPR1 activator | Myeloid diff 2 | Myeloid diff CP1 | GFP autofluor
COC(=O)C1CN(Cc2cn(Cc3ccc(F)cc3)nn2)CCS(=O)(=O)N1Cc1ccc(C)cc1 (stereo not given) | / | 3 | -4 | / | / | /
Cc1cc2cc(C(c3nnnn3CC3CCCO3)N3CCCc4ccccc43)c(=O)[nH]c2cc1C (stereo not given) | 2 | 2 | -9 | i | i | 0
COC(=O)[C@]12C[C@H](CC(=O)NCC3CCCCC3)C(=O)N(Cc3ccccc3)C1=C[C@H](COCc1ccccc1)O[C@@H]2C | / | 2 | -1 | / | / | /
CCN1/C(=C/c2ccc3cccc(C)c3[n+]2CC)Sc2ccccc21 | 76* | 6 | -1 | ? | / | /
O=C(NCc1ccccc1)C1C(c2ccc3c(c2)OCO3)=Nc2ccccc2N1C(=O)c1ccco1 (stereo not given) | -1 | -7 | 3 | i | i | 0
CC(C)C/C(O)=C/c1nc2cc(Cl)ccc2oc1=O | 1 | 0 | 0 | i | i | 1
COC(=O)[C@]1(C#N)CC(=O)N(c2ccccc2)[C@@H]1c1ccccc1 | / | 2 | 1 | / | / | /
Cc1ccc(C2=CCN(C)C(=O)N2c2ccc([N+](=O)[O-])cc2)cc1 | / | -6 | -2 | / | / | /
O=Cc1ccc(/C=C2\c3ccccc3C(=O)N2c2ccccc2)o1 | / | -6 | -3 | / | / | /
CCOc1ccc(N(CC(=O)Nc2ccc(C)cc2)S(=O)(=O)c2c(C)noc2C)cc1 | 7 | -5 | 3 | + | i | 1
O=c1c2nncn2c2cccnc2n1CCNc1ncc(C(F)(F)F)cc1Cl | -2 | -11 | -5 | i | / | /
Cn1c(=O)[nH]c(=O)c2c1nc(N1CCNCC1)n2Cc1ccccc1 | 3 | -3 | -2 | / | / | /
Cn1c(N)nc2nc[nH]c2c1=S | 1 | 6 | -3 | i | i | 0
COc1ccccc1C1CC(c2ccc(Br)cc2)=NN1C(=O)c1cccnc1 (stereo not given) | -2 | -10 | -6 | i | i | 0
O=C(O)Cn1cc(/C=N/Nc2ccc([N+](=O)[O-])cn2)c2ccccc21 | 17 | -6 | 3 | i | / | /
COC(=O)[C@]12CCCCC=C1N(Cc1ccc3c(c1)OCO3)C(=O)[C@H](CC(=O)NCC1CCCCC1)C2 | 10 | 10 | -1 | i | / | /
COc1ccc(S(=O)(=O)N(C)CC(=O)Nc2ccc(F)cc2)cc1 | 0 | / | / | i | i | 0
O=C1c2ccccc2C(=O)N1c1nccs1 | 12 | -1 | 3 | i | / | /
COC(=O)C1CN(Cc2ccc(F)cc2)CCS(=O)(=O)N1Cc1cn(CCOC(C)=O)nn1 (stereo not given) | / | 4 | -3 | / | / | /
NCCCn1c(C(=O)c2cc(Cl)c(N)c(Cl)c2)c2ccc(C(F)(F)F)cc2[n+]1[O-] | -5 | -8 | -8 | i | / | /
O=C(CCS(=O)(=O)c1ccc(Cl)cc1)Nc1nnc(-c2ccco2)o1 | -6 | 1 | 1 | + | i | 0
C[C@@H]1COc2cc(Br)ccc2S(=O)(=O)N1Cc1cn(CC2CCCCC2)nn1 | / | -3 | -5 | / | / | /
O=[N+]([O-])c1cccc(Cn2cnc3c(=S)nc[nH]c32)c1 | 5 | 27 | 21 | i | / | /
O=C(Nc1ccccc1)C1Cc2c(-c3cccc(F)c3)ccnc2O1 (stereo not given) | -3 | -6 | -3 | i | / | /
CCCCCCC(=O)NC1CCCCN(Cc2ccc(Cl)cc2)C1=O (stereo not given) | / | -5 | 3 | / | / | /
SMILES | Exocytosis inh | GC-B act | NPR1 activator | Myeloid diff 2 | Myeloid diff CP1 | GFP autofluor
COc1ccccc1C(=O)NNC1=C(C(=O)C(F)(F)F)CCC1 | -4 | 3 | -2 | + | i | 2
COC(=O)[C@]12C[C@H](CC(=O)NCc3cccs3)C(=O)N(CCc3ccc(OC)c(OC)c3)C1=C[C@H](C1CCCC1)O[C@@H]2C | / | -1 | -2 | / | / | /
CC(=O)Oc1c(-c2ccc(Br)o2)oc2ccccc2c1=O | 4 | -1 | 12 | i | i | 1
COC(=O)[C@@]12C[C@@H](CC(=O)N3CCCC3)C(=O)N(Cc3cccc4ccccc34)C1=CCC(C)(C)C2 | -1 | 11 | -4 | i | / | /
CN(C)c1ccc(/C=C/C(=O)c2cc(Cl)ccc2O)cc1 | -12 | -5 | -1 | i | / | /
N=C(N)SCc1nc2ccccc2c(=O)n1-c1ccccc1 | -2 | -2 | 1 | +! | i | 2
O=C(O)Cc1sc(Nc2ccccc2)nc1-c1cccs1 | 3 | -7 | -6 | + | / | /
COc1ccc(C(=O)N2CCc3cc(OC)c(OC)cc3C2c2ccc(OC)c(OC)c2)cc1 (stereo not given) | -8 | -1 | -2 | i | i | 0
CCOC(=O)c1ccc(NC(=O)C(CC)(CC)C(=O)OCC)cc1 | -3 | 4 | 2 | i | i | 0
O=C(CSc1nc(-c2ccccc2Cl)ns1)Nc1ccc2c(c1)OCO2 | -1 | -1 | 5 | + | i | 0
O=C(NCCc1ccc(Cl)cc1)C1CCN(S(=O)(=O)N2CCCC2)CC1 | 1 | 2 | 0 | i | / | /
C=CCNc1nnc(SC2CC(=O)N(c3ccc(OCCC)cc3)C2=O)s1 (stereo not given) | 66* | 4 | 0 | i | / | /
CC(=O)Nc1ccc(S(=O)(=O)NC2(C(F)(F)F)N=C(c3ccccc3)NC2=O)cc1 (stereo not given) | -3 | 11 | 5 | i | i | 0
CC(=O)N1CCc2cc(S(=O)(=O)CCC(=O)N3CCN(c4ccccc4F)CC3)ccc21 | -7 | 3 | -1 | ? | / | /
NNc1nc2cccnc2n(CCNc2ncc(C(F)(F)F)cc2Cl)c1=O | 0 | -3 | 1 | i | i | 2
COc1ccnc(Oc2ccc(C)cc2C)c1C#N | 8 | 4 | 0 | + | i | 0
O=C(/C=C\c1ccco1)NC(=S)Nc1ccccc1O | 1 | 4 | 2 | i | i | 0
COc1ccc(N2CCN(C(=O)c3cccc(NS(=O)(=O)c4cccc(F)c4)c3)CC2)cc1 | -1 | 1 | 7 | i | / | /
CCc1ccc(OCC(=O)N/N=C(\C)c2ccc3c(c2)OCCO3)cc1 | 3 | 8 | 0 | i | / | /
COc1ccc(C(=O)/C=C/c2ccccc2OC)c(OC(=O)c2ccc([N+](=O)[O-])cc2)c1 | -1 | -4 | 0 | i | / | /
O=[N+]([O-])c1ccccc1/C=C/CN1CCCCC1 | -4 | -2 | -1 | i | i | 0
Cc1cccc(-c2cccc3c4c([nH]c23)[C@@H]2C[C@H](N(C)C(=O)OCc3ccccc3)[C@H]([C@H](C)O)CN2CC4)c1 | / | 5 | 0 | / | / | /
